Measurements taken from PubChem BioAssay (EPA / NIEHS).
Activity calls are given as the source filed them. Rule for the calls: active = hit-call score of the fitted dose curve at least 0.9, where 1 is the maximum; inactive = score below 0.9.

Experiments:
[1] = read-out: TIMP metallopeptidase inhibitor 1 (TIMP1), TIMP1 (gene 7076); assay: BSK_hDFCGF_TIMP1: BioMAP Diversity Plus: hDFCGF Assay for TIMP metallopeptidase inhibitor 1 (TIMP1) Biomarker Activity (AID 2283062); conditions: primary human foreskin fibroblasts; actives raise or lower the signal
Summary of the method: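 TIMP-1 measured by ELISA 24 h after chemical dosing of primary human skin fibroblasts, with gain or loss fitted relative to DMSO. Parallel SRB staining (560 nm) monitored overt cytotoxicity.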

[2] = read-out: Monokine induced gamma interferon (MIG), CXCL9 (gene 4283); assay: BSK_hDFCGF_MIG: BioMAP Diversity Plus: hDFCGF Assay for Monokine induced gamma interferon (MIG) Biomarker Activity (AID 2283063); conditions: primary human foreskin fibroblasts; actives raise or lower the signal
Summary of the method: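 Human primary foreskin fibroblasts in the hDFCGF system, exposed to test chemical for 24 h; MIG measured by ELISA. Bidirectional curve fitting against DMSO negative control as activity baseline.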

[3] = read-out: Matrix Metallopeptidase 1 (MMP1), MMP1 (gene 4312); assay: BSK_hDFCGF_MMP1: BioMAP Diversity Plus: hDFCGF Assay for Matrix Metallopeptidase 1 (MMP1) Biomarker Activity (AID 2283064); conditions: primary human foreskin fibroblasts; actives raise or lower the signal
Summary of the method: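 Primary human foreskin fibroblasts in the hDFCGF system were dosed with test chemical, and MMP1 was measured by ELISA 24 h later. Values come from bidirectional curve fitting against the DMSO baseline.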

[4] = read-out: Plasminogen activator inhibitor-1 (PAI1), SERPINE1 (gene 5054); assay: BSK_hDFCGF_PAI1: BioMAP Diversity Plus: hDFCGF Assay for Plasminogen activator inhibitor-1 (PAI1) Biomarker Activity (AID 2283066); conditions: primary human foreskin fibroblasts; actives raise or lower the signal
Summary of the method: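 Human foreskin fibroblast primary cells, 24 h chemical exposure; PAI-1 measured by ELISA. Bidirectional fitting relative to DMSO; parallel cultures stained with SRB for total protein to flag overt cytotoxicity.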

[5] = read-out: Intercellular Adhesion Molecule 1 (ICAM1), ICAM1 (gene 3383); assay: BSK_KF3CT_ICAM1: BioMAP Diversity Plus: KF3CT Assay for Intercellular Adhesion Molecule 1 (ICAM1) Biomarker Activity (AID 2283067); conditions: primary human keratinocytes with fibroblasts; actives raise or lower the signal
Summary of the method: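 Cell-surface ICAM-1 was measured by ELISA 24 h after dosing primary human skin keratinocytes co-cultured with fibroblasts. Parallel SRB staining tracked overt cytotoxicity. Gain or loss of signal was fitted relative to DMSO.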

[6] = read-out: Interferon-gamma inducible Protein 10 (IP10), CXCL10 (gene 3627); assay: BSK_KF3CT_IP10: BioMAP Diversity Plus: KF3CT Assay for Interferon-gamma inducible Protein 10 (IP10) Biomarker Activity (AID 2283068); conditions: primary human keratinocytes with fibroblasts; actives raise or lower the signal
Summary of the method: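 Signal is secreted/surface IP-10 by ELISA in a human primary skin co-culture of keratinocytes and foreskin fibroblasts, taken 24 h post-dosing; DMSO served as negative control.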

[7] = BSK_KF3CT_SRB: Viability Assessment in the BioMAP Diversity Plus: KF3CT Assay (AID 2283069); conditions: primary human keratinocytes with fibroblasts;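 note: total protein by sulforhodamine B staining as a cytotoxicity measure; read 24 h after compound addition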
Summary of the method: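 Human primary keratinocyte plus foreskin fibroblast co-culture exposed to chemicals for 24 h. Total protein measured by 0.1% sulforhodamine B staining after 10% TCA fixation, read at 560 nm; bidirectional fitting versus DMSO baseline.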

[8] = read-out: Interleukin-1 alpha (IL1a), IL1A (gene 3552); assay: BSK_KF3CT_IL1a: BioMAP Diversity Plus: KF3CT Assay for Interleukin-1 alpha (IL1a) Biomarker Activity (AID 2283070); conditions: primary human keratinocytes with fibroblasts; actives raise or lower the signal
Summary of the method: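 Human keratinocyte plus foreskin fibroblast primary co-culture, sampled 24 h after chemical dosing. IL-1a measured by ELISA; responses fitted bidirectionally against DMSO baseline (negative control), so gain or loss of signal both count.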

[9] = read-out: TIMP metallopeptidase inhibitor 2 (TIMP2), TIMP2 (gene 7077); assay: BSK_KF3CT_TIMP2: BioMAP Diversity Plus: KF3CT Assay for TIMP metallopeptidase inhibitor 2 (TIMP2) Biomarker Activity (AID 2283071); conditions: primary human keratinocytes with fibroblasts; actives raise or lower the signal
Summary of the method: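 Co-culture of human primary keratinocytes and foreskin fibroblasts, measured 24 h after chemical dosing. TIMP-2 quantified by ELISA and fitted in both directions relative to DMSO. Cytotoxicity checked in parallel cultures by SRB total-protein staining.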

[10] = read-out: Transforming growth factor beta 1 (TGFb1), TGFB1 (gene 7040); assay: BSK_KF3CT_TGFb1: BioMAP Diversity Plus: KF3CT Assay for Transforming growth factor beta 1 (TGFb1) Biomarker Activity (AID 2283072); conditions: primary human keratinocytes with fibroblasts; actives raise or lower the signal
Summary of the method: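 Human keratinocyte/foreskin fibroblast co-culture; TGF-b1 measured by ELISA 24 h after dosing, fitted bidirectionally versus DMSO. Cytotoxicity checked in parallel cultures by total protein (SRB staining, 560 nm).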

[11] = read-out: C-C motif chemokine 2 (Homo sapiens) (UniProt P13500); assay: BSK_KF3CT_MCP1: BioMAP Diversity Plus: KF3CT Assay for Monocyte Chemoattractant Protein 1 (MCP1/CCL2) Biomarker Activity (AID 2283073); conditions: primary human keratinocytes with fibroblasts; actives raise or lower the signal
Summary of the method: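 ELISA read-out of MCP-1, 24 h post-dose, in primary human skin keratinocytes co-cultured with fibroblasts. Parallel SRB staining monitors cytotoxicity; changes fitted both directions relative to DMSO.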

[12] = read-out: Matrix Metallopeptidase 9 (MMP9), MMP9 (gene 4318); assay: BSK_KF3CT_MMP9: BioMAP Diversity Plus: KF3CT Assay for Matrix Metallopeptidase 9 (MMP9) Biomarker Activity (AID 2283074); conditions: primary human keratinocytes with fibroblasts; actives raise or lower the signal
Summary of the method: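 Keratinocyte plus foreskin fibroblast human primary skin co-culture was dosed with chemical and MMP-9 was quantified by ELISA 24 h later. Bidirectional curve fitting used DMSO as negative control and activity baseline.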

[13] = read-out: urokinase plasminogen activator (uPA), PLAU (gene 5328); assay: BSK_KF3CT_uPA: BioMAP Diversity Plus: KF3CT Assay for urokinase plasminogen activator (uPA) Biomarker Activity (AID 2283075); conditions: primary human keratinocytes with fibroblasts; actives raise or lower the signal
Summary of the method: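 Human keratinocyte plus foreskin fibroblast primary co-culture exposed to chemical for 24 h. uPA levels were quantified by ELISA, and activity was fitted bidirectionally against a DMSO negative-control baseline.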

CD40, CD40 (gene 958) = assay: BSK_LPS_CD40: BioMAP Diversity Plus: LPS Assay for CD40 Biomarker Activity (AID 2283076); conditions: primary human HUVEC with PBMC; actives raise or lower the signal
Summary of the method: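 In the LPS system of human endothelial cells with peripheral blood mononuclear cells, CD40 levels were read by ELISA 24 h post-treatment. Signal changes in either direction were fitted against the DMSO baseline, with parallel SRB protein staining.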

[14] = read-out: E-selectin (Homo sapiens) (UniProt P16581); assay: BSK_LPS_Eselectin: BioMAP Diversity Plus: LPS Assay for Eselectin Biomarker Activity (AID 2283077); conditions: primary human HUVEC with PBMC; actives raise or lower the signal
Summary of the method: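 E-selectin ELISA on LPS-stimulated endothelial cell/PBMC co-cultures, read 24 h post-treatment; gains and losses fitted against DMSO. Parallel SRB staining (0.1% SRB after 10% TCA fixation, 560 nm) flags overt cytotoxicity.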

[15] = read-out: Interleukin-8 (IL8), CXCL8 (gene 3576); assay: BSK_LPS_IL8: BioMAP Diversity Plus: LPS Assay for Interleukin-8 (IL8) Biomarker Activity (AID 2283078); conditions: primary human HUVEC with PBMC; actives raise or lower the signal
Summary of the method: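 ELISA read-out of IL-8 after 24 h chemical treatment of LPS-activated endothelial/PBMC human primary co-cultures. Changes either up or down relative to DMSO; overt cytotoxicity checked by sulforhodamine B staining in parallel wells.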

[16] = BSK_LPS_SRB: Viability Assessment in the BioMAP Diversity Plus: LPS Assay (AID 2283079); conditions: primary human HUVEC with PBMC;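 note: total protein by sulforhodamine B absorbance as a cytotoxicity measure; measured one day after compound addition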
Summary of the method: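 SRB viability endpoint: cells fixed with 10% TCA, stained with 0.1% SRB, read at 560 nm, 24 h post-dose. HUVEC/PBMC co-culture; signal change in either direction scored relative to DMSO.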

[17] = read-out: Interleukin-1 alpha (IL1a), IL1A (gene 3552); assay: BSK_LPS_IL1a: BioMAP Diversity Plus: LPS Assay for Interleukin-1 alpha (IL1a) Biomarker Activity (AID 2283080); conditions: primary human HUVEC with PBMC; actives raise or lower the signal
Summary of the method: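 Readout is IL-1a level by ELISA, 24 h post-dose, fitted as gain or loss relative to DMSO. System: LPS-activated human primary co-culture of vascular endothelium and peripheral blood mononuclear cells, with parallel SRB total-protein cytotoxicity.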

[18] = read-out: Monocyte Chemoattractant Protein-1 (MCP1), CCL2 (gene 6347); assay: BSK_LPS_MCP1: BioMAP Diversity Plus: LPS Assay for Monocyte Chemoattractant Protein-1 (MCP1) Biomarker Activity (AID 2283081); conditions: primary human HUVEC with PBMC; actives raise or lower the signal
Summary of the method: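 Secreted MCP-1 read by ELISA at 24 h post-dosing in an LPS-activated co-culture of endothelial cells with peripheral blood mononuclear cells. Fits run in both directions, DMSO as baseline; parallel SRB staining tracks overt cytotoxicity.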

[19] = read-out: Vascular cell adhesion molecule 1 (VCAM1), VCAM1 (gene 7412); assay: BSK_hDFCGF_VCAM1: BioMAP Diversity Plus: hDFCGF Assay for Vascular cell adhesion molecule 1 (VCAM1) Biomarker Activity (AID 2283065); conditions: primary human foreskin fibroblasts; actives raise or lower the signal
Summary of the method: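 ELISA readout of VCAM-1 on human dermal fibroblast primary cultures, 24 h after chemical exposure. Gain or loss of signal fitted in both directions against DMSO baseline.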

Measured: outcome

Chain of E-selectin (Homo sapiens) (P16581 whole entry, looked up): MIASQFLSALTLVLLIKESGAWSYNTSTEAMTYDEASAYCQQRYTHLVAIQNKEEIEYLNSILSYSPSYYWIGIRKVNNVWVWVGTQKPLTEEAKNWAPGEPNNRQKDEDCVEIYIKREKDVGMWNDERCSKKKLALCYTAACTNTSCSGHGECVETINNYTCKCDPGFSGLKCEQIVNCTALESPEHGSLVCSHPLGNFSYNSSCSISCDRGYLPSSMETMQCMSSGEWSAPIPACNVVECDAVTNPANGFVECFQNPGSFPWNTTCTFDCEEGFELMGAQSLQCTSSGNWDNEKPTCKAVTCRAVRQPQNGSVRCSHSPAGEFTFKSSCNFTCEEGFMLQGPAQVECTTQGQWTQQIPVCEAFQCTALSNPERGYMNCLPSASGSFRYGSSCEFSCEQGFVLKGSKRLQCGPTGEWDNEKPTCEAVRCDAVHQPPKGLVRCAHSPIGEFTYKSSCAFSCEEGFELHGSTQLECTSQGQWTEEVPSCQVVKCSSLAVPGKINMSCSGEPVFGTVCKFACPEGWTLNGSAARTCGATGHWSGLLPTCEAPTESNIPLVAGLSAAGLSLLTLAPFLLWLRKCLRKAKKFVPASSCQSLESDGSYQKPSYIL

C[N+](C)(C)CC1CO1 (stereo not given)
inactive: [1] | [2] | [3] | [4] | [5] | [6] | [7] | [8] | [9] | [10] | [11] | [12] | [13] | CD40, CD40 (gene 958) | [14] | [15] | [16] | [17] | [18]

CN(C)C(=O)Nc1ccc(Cl)cc1
inactive: [1] | [2] | [19] | [5] | [6] | [7] | [8] | [9] | [10] | [11] | [12] | [13] | CD40, CD40 (gene 958) | [14] | [15] | [16] | [17] | [18]

O=C(Nc1ccccc1)c1ccccc1I
inactive: [1] | [2] | [4] | [5] | [6] | [7] | [8] | [9] | [10] | [11] | [12] | [13] | CD40, CD40 (gene 958) | [14] | [15] | [16] | [17] | [18]
